# Results reported in PubChem BioAssay AID1851 (National Center for Advancing Translational Sciences (NCATS), 2009).
# About 4,000 (25%) of roughly 16,000 compounds were called active. Roughly 26% stayed inconclusive and do not appear here. Calls come from the whole dose curve; as a rule, active = well fitted curve in the direction sought with a large enough effect; inconclusive = small, poorly fitted or top-dose-only effect, or effect the other way; inactive = no such curve, though single readings can be large or run the other way. The list is a sample of the results.
# Biological target: Cytochrome P450 2C9 (Homo sapiens) (UniProt P11712)
# Sequence (P11712 whole entry, looked up): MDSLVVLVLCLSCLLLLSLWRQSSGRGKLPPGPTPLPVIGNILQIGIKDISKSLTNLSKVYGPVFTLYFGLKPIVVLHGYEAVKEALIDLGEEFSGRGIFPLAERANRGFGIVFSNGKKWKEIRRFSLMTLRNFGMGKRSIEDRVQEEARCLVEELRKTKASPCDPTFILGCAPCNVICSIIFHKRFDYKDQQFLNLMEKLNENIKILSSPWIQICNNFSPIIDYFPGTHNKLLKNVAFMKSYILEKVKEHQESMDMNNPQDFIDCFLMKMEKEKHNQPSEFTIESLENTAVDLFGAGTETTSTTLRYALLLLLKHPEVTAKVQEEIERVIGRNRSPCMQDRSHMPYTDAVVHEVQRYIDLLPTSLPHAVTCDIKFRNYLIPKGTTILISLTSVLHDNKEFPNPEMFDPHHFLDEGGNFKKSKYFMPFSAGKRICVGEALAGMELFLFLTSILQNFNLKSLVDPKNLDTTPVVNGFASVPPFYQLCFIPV
# Experiment: Cytochrome panel assay with activity outcomes
# Settings: recombinant CYP, pro-luciferin dealkylation, luminescence, p450-cyp2c9; series mostly up to 57.1 µM; activity, negative = inhibition: at the top concentration
# % is set by controls: 0 for no effect and ±100 for the full control effect.
Compound,"activity, negative = inhibition",AC50
Cc1ccc(C(=O)N/N=C\c2ccc[nH]2)cc1[N+](=O)[O-],-14.6% (inactive),–
Cc1cccc(CNc2cc(-c3ccccc3CN(C)C)ncn2)c1,-2.61% [at 2.29 µM] (inactive),–
COc1ccc(O[C@H]2C=C[C@@H](c3ccccc3)O[C@H]2CO/N=C(/C)CCC(=O)OC[C@@H]2O[C@H](c3ccccc3)C=C[C@@H]2Oc2ccc(OC)cc2)cc1,-3.16% [at 11.4 µM] (inactive),–
CCCCCOC(=O)CSc1nnc(-c2ccccc2)c(=O)[nH]1,–,2000 nM (active)
Cc1cccc(CNc2ncncc2-c2cccnc2)c1,1.46% [at 2.29 µM] (inactive),–
CC(C)=C[C@H]1[C@@H](C(=O)Oc2ccccc2C(C)C)C1(C)C,-15.1% [at 11.4 µM] (inactive),–
CC(O)CN(CCC(N)=O)CCC(N)=O (stereo unspecified),-3.23% (inactive),–
CCc1cc2c(NCc3ccco3)ncnc2s1,–,4470 nM (active)
FC(F)(F)c1ccccc1-c1cncnc1NCc1cccnc1,6.26% [at 2.29 µM] (inactive),–
CO[C@H]1COC(=O)[C@@H](Cc2ccccc2)NC(=O)[C@@H](C)COC(=O)C/C=C\[C@@H]1C,15.1% [at 11.4 µM] (inactive),–
CC(=NC1CCCCC1)c1ccccc1O,-0.794% [at 11.4 µM] (inactive),–
COc1ccccc1-c1nc(NC2CC2)c2ccccc2n1,5.77% [at 2.29 µM] (inactive),–
CC[C@@H]1CN2CCc3cc(OC)c(OC)cc3[C@H]2C[C@@H]1C[C@@H]1NCCc2cc(OC)c(OC)cc21,8.9% (inactive),–
CCCC/C=C/C(NC(=O)c1ccco1)c1ccccc1 (stereo unspecified),–,15800 nM (active)
CN(C)c1ncc2nc(-c3ccc(F)cc3)c(=O)n(C[C@H]3CCCO3)c2n1,-3.65% (inactive),–
Cc1noc(C)c1-c1ccc2ncnc(NCc3ccccc3)c2c1,-8.92% [at 2.29 µM] (inactive),–
Cc1ccc(C(=N)c2ccccc2Cc2cccc3ccccc23)c2ccccc12,5.86% [at 11.4 µM] (inactive),–
NNC(=O)CNc1cccc(Br)c1,1.94% [at 11.4 µM] (inactive),–
CC(=O)Nc1ccc(NC2=Nc3ccccc3N3C2=Nc2c(c(C)nn2-c2ccccc2)C3c2ccccc2)cc1 (stereo unspecified),–,1780 nM (active)
CC(=O)c1cc(NC(=O)c2ccccc2)c(=O)oc1/C=C/N(C)C,-16.5% (inactive),–
C[C@H](NCCC(c1ccccc1)c1ccccc1)c1ccccc1,-21.9% [at 25.6 µM] (inactive),–
CC[C@](N)(CCC(=O)O)C(=O)O,15% (inactive),–
CN=c1nc(-c2ccccc2)n(-c2ccccc2)s1,–,2000 nM (active)

Compound,"activity, negative = inhibition",AC50
NS(=O)(=O)c1cc2c(cc1C(F)(F)F)N[C@H](Cc1ccccc1)NS2(=O)=O,-8.84% [at 25.6 µM] (inactive),–
COc1c(Cl)cc(Cl)cc1CNCCNCC(C)O (stereo unspecified),15.2% (inactive),–
Cc1ccccc1Oc1ccc(-c2nc(N)nc(N)n2)cc1,–,8910 nM (active)
CC(/C=C/c1ccco1)=N/NC(=O)c1ccccc1Cl,-14.2% (inactive),–
Cc1ccc(Cl)cc1-n1c(=O)cc(N2CC(C)OC(C)C2)[nH]c1=O (stereo unspecified),–,inactive
CCCCOC(=O)Nc1ccccc1C(=O)OC,-31.8% (inactive),–
Cc1nn(-c2ccccc2)c2c1C(c1ccc(O)c(O)c1)N1C(=N2)C(Nc2ccccc2)=Nc2ccccc21 (stereo unspecified),–,1260 nM (active)
Cc1cccc2sc(NC(=O)C3c4ccccc4Oc4ccccc43)nc12,–,1260 nM (active)
Cc1ccc(-c2cc(C(=O)NN=C3CCCC3)c3ccccc3n2)cc1,–,12600 nM (active)
CCOc1cc(/C=N/NC(=O)COc2cccc(C)c2)ccc1OC(=O)c1cccs1,–,3160 nM (active)
Nc1nc(SCc2ccccc2[N+](=O)[O-])c2[nH]cnc2n1,-28.6% [at 11.4 µM] (inactive),–
COc1ccccc1CNc1ncncc1-c1ccccc1Cl,-27.8% [at 2.29 µM] (inactive),–
CCCCCCCCOC1OC(CO)C(O)C(O)C1NC(C)=O (stereo unspecified),11.5% (inactive),–
CO[C@@H]1COC(=O)[C@@H](C)NC(=O)C/C=C\[C@@H](C)[C@H](NS(=O)(=O)c2ccc(C)cc2)COC(=O)[C@H](C)NC(=O)C/C=C\[C@H]1C,9.56% [at 11.4 µM] (inactive),–
NCS(=O)(=O)O,-4.35% [at 11.4 µM] (inactive),–
C#CCCCO/N=C1/[C@H]2O[C@@H]2[C@@H](O)[C@H]2[C@H]1CCn1c(=O)n([C@@H](CC)c3ccccc3)c(=O)n12,4.97% [at 11.4 µM] (inactive),–
O=C(O)CSSCC(=O)O,22.5% [at 11.4 µM] (inactive),–
Cc1cc(-c2cccc([N+](=O)[O-])c2)nc2ccc3ccccc3c12,-22.9% (inactive),–
COc1cccc(N(C(=O)Cn2nnc(-c3ccc(C)cc3)n2)C(C(=O)NC(C)(C)C)c2c[nH]c3ccccc23)c1 (stereo unspecified),–,5010 nM (active)
O=C(NNS(=O)(=O)c1ccc(Cl)cc1)c1cnn(-c2ccccc2)c1-n1cccc1,–,1780 nM (active)
Cc1sc2nc(SCC(=O)C(C)(C)C)n(Cc3ccco3)c(=O)c2c1C,–,1580 nM (active)
C[C@@H](C(=O)O)/C(=C/c1ccc2c(c1)OCO2)C(=O)O,–,2510 nM (active)
Cc1nc2cnc(N3CCNCC3)nc2n(-c2ccccc2)c1=O,11.8% (inactive),–
